The whole screen tested about 16,000 compounds, of which about 2,600 (16%) were called active. Another 20% or so got no clear call; they are omitted. Only a sample is shown. Values without a mark were called inactive. Calls follow the shape of the dose curve; as a rule, active = well fitted curve in the direction sought with a large enough effect; inconclusive = small, poorly fitted or top-dose-only effect, or effect the other way; inactive = no such curve, though single readings can be large or run the other way.
target: Cytochrome P450 2D6 (Homo sapiens) (UniProt P10635); test: Cytochrome panel assay with activity outcomes; settings: recombinant CYP, pro-luciferin dealkylation, luminescence, p450-cyp2d6; series mostly up to 57.1 µM
% is scaled to controls: 0 for no effect and ±100 for the full control effect.

Cytochrome P450 2D6 (Homo sapiens), sequence (P10635 whole entry, looked up): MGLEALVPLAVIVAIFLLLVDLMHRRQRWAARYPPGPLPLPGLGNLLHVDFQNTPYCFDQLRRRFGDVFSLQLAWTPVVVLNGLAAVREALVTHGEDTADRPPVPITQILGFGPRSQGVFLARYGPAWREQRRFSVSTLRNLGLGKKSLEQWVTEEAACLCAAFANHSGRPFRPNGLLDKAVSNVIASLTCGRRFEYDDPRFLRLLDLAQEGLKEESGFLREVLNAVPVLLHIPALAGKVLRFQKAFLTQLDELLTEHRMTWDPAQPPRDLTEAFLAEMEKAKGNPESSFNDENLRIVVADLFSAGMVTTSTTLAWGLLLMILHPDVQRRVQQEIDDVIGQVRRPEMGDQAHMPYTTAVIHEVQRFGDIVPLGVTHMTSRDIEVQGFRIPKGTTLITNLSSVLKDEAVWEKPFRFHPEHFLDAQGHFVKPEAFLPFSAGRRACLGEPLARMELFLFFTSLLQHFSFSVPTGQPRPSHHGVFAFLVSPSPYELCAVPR

SMILES | AC50 | activity, negative = inhibition
Nc1ccc(-c2ccc(Nc3cc(S(=O)(=O)O)c(N)c4c3C(=O)c3ccccc3C4=O)cc2)c(S(=O)(=O)O)c1 |  | 6.34% [at 11.4 µM]
O=C1c2ccccc2-c2ccc(NC(=O)[C@H]3CCCC[C@@H]3C(=O)O)cc21 |  | -8.68% [at 11.4 µM]
Cc1cccc(CNc2cc(-c3ccc(C(=O)N(C)C)cc3)ncn2)c1 | inactive | 
O=C(O)c1ccc(NS(=O)(=O)Cc2ccccc2)cc1 |  | 0.0348% [at 11.4 µM]
Nc1ccc(N=Nc2ccc(-c3ccc(O)cc3)cc2)c2ccc(S(=O)(=O)O)cc12 |  | 3.2% [at 11.4 µM]
COc1ccccc1CC(=O)Nc1cc2oc3ccccc3c2cc1OC | inactive | 
O=C1c2cccnc2C(=O)N1Cc1ccc(F)cc1 | inactive | 
COc1ccc(-c2cc(C(=O)Nc3cnn(Cc4ccccc4C)c3)no2)cc1OC | inactive | 
C[N+](C)(C)c1nc(N)nc2c1ncn2[C@H]1O[C@@H](CO)[C@@H](O)[C@H]1O |  | 6.01% [at 11.4 µM]
O=C1NC(c2ccc(Br)cc2)Nc2sc3c(c21)CCC3 (centres undefined) | inactive | 
O=C(NCC1CCCO1)c1onc(CSc2ccccc2F)c1C(=O)O (centres undefined) | inactive | 
C/C(=N\NC(=O)c1cccc(Br)c1)c1ccc(Br)cc1 | inactive | 
CN(C)c1ncc2nc(-c3cc(F)cc(F)c3)c(=O)n(Cc3cccs3)c2n1 | inactive | 
Cc1ccc(C)c(NC(=O)C2(C)CC3c4ccccc4C2c2ccccc23)c1 (centres undefined) | 0.2 µM (active) | 
Cc1cccc(NC(=O)c2cccc(N3C(=O)C4C5CCC(C5)C4C3=O)c2)c1C (centres undefined) | inactive | 
COCCn1c(=O)c(-c2cc(F)cc(F)c2)nc2cncnc21 | inactive | 
COc1cccc(-c2nc(NC3CC3)c3ccccc3n2)c1 | 7.94 µM (active) | 
COc1cc2cc3c(N)c(C(=O)Nc4sc(C)c(C)c4C#N)sc3nc2cc1OC | inactive | 
O=C(NCc1ccco1)c1ccccc1NS(=O)(=O)c1ccc(Br)s1 | inactive | 
COc1ccc(COC(=O)N/N=C2/C[C@@H](O)[C@@H](O)[C@@H]3[C@@H]4C(=O)N([C@@H](C)c5ccccc5)C(=O)[C@H]4CC[C@H]23)cc1 |  | -3.9% [at 11.4 µM]
CCOC(=O)N1CCN(C(=O)c2ccc3c(=O)n(-c4ccc(OC)cc4)c(=S)[nH]c3c2)CC1 | inactive | 
CCn1c(C)nc2c1C(=O)c1ccccc1C2=O | inactive | 
O=C(CSCc1cccc(Cl)c1)NCc1ccc2c(c1)OCO2 | 1 µM (active) | 
CC(=O)[C@@]1(O)Cc2c(O)c3c(c(O)c2[C@H](O[C@H]2C[C@H](N)[C@H](O)[C@H](C)O2)C1)C(=O)c1ccccc1C3=O | inactive | 
COC(=O)c1sccc1NC(=O)c1cc(-c2cc(C)ccc2C)nc2ccccc12 | inactive | 

SMILES | AC50 | activity, negative = inhibition
NCCCCNCCCN | inactive | 
COc1ncc2nc(-c3cn(C)c4ccccc34)c(=O)n(CCC#N)c2n1 | inactive | 
COc1cccc(Nc2ncc3nc(-c4ccccc4)c(=O)n(Cc4cccs4)c3n2)c1 | inactive | 
CN(Cc1ccco1)c1ncnc2ccc(-c3ccc4c(c3)OCO4)cc12 | 1.58 µM (active) | 
O=C(O)CCc1ccc(-c2ccccc2)[nH]1 |  | 3.02% [at 11.4 µM]
COc1cccc(/C=N\NC(=O)C2C(=O)NCC2c2ccccc2)c1O (centres undefined) | inactive | 
CCCCNC(=O)NS(=O)(=O)c1cnccc1Sc1ccc(Cl)cc1 | inactive | 
N#Cc1cccc(NC(=O)N2CCC3(CC2)CCN(C(=O)c2ccco2)CC3)c1 | inactive | 
CN1CCc2c(c3c(n2C)CCN(C)[C@H]3c2ccccc2F)[C@@H]1c1ccccc1F | inactive | 
Cc1ccc(-n2nc(C)c3c2OC(N)=C(C#N)C3c2ccco2)cc1 (centres undefined) | inactive | 
Cn1cccc1C(=O)N1CCC2(CC1)CN(c1cccc(-c3ccccc3)c1)C2 | inactive | 
COc1ccc(C2C(C(=O)N3CCOCC3)CCC(=O)N2c2ccc(OC)cc2)cc1 (centres undefined) | inactive | 
Cc1ccc(NC(=S)Nc2ccc(Br)cc2)cc1 | inactive | 
O=C(NCCCN1CCN(Cc2ccccc2)CC1)C1CCN(S(=O)(=O)N2CCCC2)CC1 | 3.98 µM (active) | 
O=C(NCCCN1CCCC1=O)Nc1ccc(F)c(Cl)c1 | inactive | 
COC(=O)[C@@]1(Cc2ccc(OC)cc2)[C@H]2c3cc(C(=O)N4CCCC4)n(CCc4c[nH]c5cc(F)ccc45)c3C[C@H]2CN1C(=O)c1ccccc1 | inactive | 
C[C@H]1COC(=O)[C@H](Cc2ccccc2)NC(=O)[C@@H](C)COC(=O)[C@H](Cc2ccccc2)NC1=O |  | 13.8% [at 11.4 µM]
Cc1ccc(C(=O)O/N=C/c2c(Cl)n(C)c3ccccc23)cc1 | inactive | 
CCCn1nc2cc(C(=O)NCc3ccc4c(c3)OCO4)ccc2c1OCC | inactive | 
Cn1c(C(=O)O)c(CC(=O)NCC2COc3ccccc3O2)c2ccccc21 (centres undefined) | inactive | 
O=C(Nc1ccccc1N1CCOCC1)c1ccccc1[N+](=O)[O-] | inactive | 
CC(C)=C[C@H]1[C@@H](C(=O)Oc2ccccc2C(C)C)C1(C)C |  | 0.868% [at 11.4 µM]
O=C(NC(=S)Nc1cccc(Cl)c1N1CCCC1)c1ccc(-c2cccc([N+](=O)[O-])c2)o1 | inactive | 
O=[N+]([O-])c1cc(C(F)(F)F)ccc1NCCCCNS(=O)(=O)c1ccc2ccccc2c1 | inactive | 
CCC/C=C(\CCC)C(NS(=O)(=O)c1ccc(Cl)cc1)c1ccccc1 (centres undefined) | 20 µM (active) | 

SMILES | AC50 | activity, negative = inhibition
O=C(Nc1ccc2c(c1)nc1n2CCN(C2CCCCC2)C1)NC1CCCCC1 | 12.6 µM (active) | 
Cc1ccc(NC(=O)N/C=C/c2ccc(Cl)cc2)cc1 | inactive | 
CCc1ccc(C(=O)CN(C#N)c2nc(C)cc(C)n2)cc1 | 6.31 µM (active) | 
O=C(c1ccncc1)N1CCC2(CC1)CCN(C(c1ccccc1)c1ccccc1)CC2 | 3.16 µM (active) | 
Cn1c(=O)cc(OCC(=O)NCc2cccnc2)c2ccccc21 | inactive | 
CC1CCC(C(C)C)C(OCC(O)CN2CCN(Cc3ccccc3)CC2)C1 (centres undefined) | 0.112 µM (active) | 
OCCCN=C1CCCCC1 |  | -10.2% [at 11.4 µM]
C/C(CC(=O)Nc1cc(C)ccn1)=N\NC(=O)COc1cccc(C)c1 | inactive | 
COc1cccc(-c2nc(NCCc3c[nH]c4ccc(OC)cc34)c3ccccc3n2)c1 | 20 µM (active) | 
CCn1c(COc2ccccc2)nnc1SCC(=O)Nc1cc(OC)ccc1OC | inactive | 
O=C(O)c1cc(-c2ccncc2)nc2ccccc12 |  | 8.68% [at 11.4 µM]
CCn1c(-c2ccc(N(C)C)cc2)nc2ccccc21 | inactive | 
CCOC(=O)c1cc(-c2ccccc2)sc1NC(=O)c1ccc(OC)cc1 | inactive | 
Cc1noc(C)c1-c1cc(NCc2ccccc2)ncn1 | inactive | 
COc1cccc(Cn2c(=O)c(-c3cccc(C#N)c3)nc3cnc(Nc4ccccc4)nc32)c1 | inactive | 
C/C(CC/C(C)=N/O)=N/O |  | 8.85% [at 11.4 µM]
N[C@@H](C(=O)O)c1ccc(P(=O)(O)O)cc1 | 25.1 µM (active) | 
Cn1cc[nH]c1=S | inactive | 
O=C(O)/C=C\C(=O)Nc1cccc2c1-c1ccccc1C2=O |  | 10.1% [at 11.4 µM]
COc1ccc(/C=C\C(=O)Nc2ccccc2C(=O)O)cc1OC | inactive | 
CC(C)(C)NC[C@H](O)c1cc(O)cc(O)c1 | inactive | 
C=CCSc1nc2ccccc2c(=O)n1Cc1ccco1 |  | -11.2% [at 11.4 µM]
C[C@@]1(C(NC(=O)c2cccs2)c2ccc(-c3ccccc3)cc2)C[C@H]1C1CCCCC1 (some centres undefined) | inactive | 
COc1c2ccoc2nc2c(OC)c(OC[C@H](O)C(C)(C)O)ccc12 | inactive | 
CCc1ccc(OCC(=O)Nc2ccc(-c3nc4ccccc4o3)c(O)c2)cc1 | inactive | 

SMILES | AC50 | activity, negative = inhibition
CN(N=O)c1ccc(/C=C\c2ccnc3ccccc23)cc1 |  | -11% [at 11.4 µM]
CC[C@H](C(=O)c1cccs1)C(O)(C(F)(F)F)C(F)(F)F | 3.16 µM (active) | 
CCC1C(=O)N=C(SCC(=O)Nc2ccc(C(=O)OC)cc2)NC1=O (centres undefined) | inactive | 
Clc1ccc2c(c1)C(c1cccs1)=NNC(c1cccnc1)=N2 | 10 µM (active) | 
Cn1cc(C(=O)c2cccc(Cl)c2Cl)cc1C(=O)O | inactive | 
Oc1ccc2ccccc2c1/C=C\c1ccc2c(Br)cc(Br)c(O)c2n1 |  | -2.53% [at 11.4 µM]
O=C(CSc1nnnn1-c1ccccc1)NCc1cccs1 | 2.51 µM (active) | 
NS(=O)(=O)c1ccc(N=Nc2ccc(O)c(C(=O)O)c2)cc1 |  | -7.58% [at 11.4 µM]
COc1ccc(Nc2ncnc3sc(-c4ccccc4)cc23)cc1 | 28.2 µM (active) | 
O=C(c1c[nH]c(=O)n(-c2ccccc2)c1=O)N1CCc2ccccc21 | inactive | 
BrC(c1cccc2ccccc12)c1cccc2ccccc12 |  | 11.2% [at 11.4 µM]
COC(=O)c1ccccc1N/C=C1\CCc2c(c(C)nn2-c2ccccn2)C1=O | inactive | 
COc1cc(OC)cc(C(=O)Nc2ccccc2C(=O)N2CCCC2)c1 | inactive | 
Cc1ccc([N+](=O)[O-])cc1N=C(c1cccc([N+](=O)[O-])c1)N1CCOCC1 | inactive | 
N=C(N)SCCc1ccc(OCc2ccc([N+](=O)[O-])cc2)cc1 | inactive | 
CCOC(=O)COc1c(OC)cc(Cl)cc1C1Nc2ccccc2C(=O)N1c1ccc(F)cc1 (centres undefined) | inactive | 
O=C(c1cccc(F)c1)N1CCC2(CC1)CN(Cc1ccccc1)C2 | 5.01 µM (active) | 
CC1=NN(c2ccccc2)C(=O)C1 | inactive | 
COC(=O)[C@@H]1C[C@H]1[C@@H](NC(=O)c1cc(C)on1)c1ccccc1 | inactive | 
c1cncc(CNc2nc(-c3ccoc3)nc3ccccc23)c1 | 5.01 µM (active) | 
O=C(O)c1c2c(c(O)c3c1CN(C1CCCCC1)CO3)OCN(C1CCCCC1)C2 |  | 15.7% [at 11.4 µM]
O=C(CSCc1ccc(Cl)cc1)Nc1ccc2c(c1)OCCO2 | 3.98 µM (active) | 
Fc1ccc([C@H]2CCNC[C@H]2COc2ccc3c(c2)OCO3)cc1 | inactive | 
Cc1ccc(N=Nc2c(N)n(-c3ccccc3)[nH]c2=O)cc1 | inactive | 
